# Screening data deposited in PubChem BioAssay by National Center for Advancing Translational Sciences (NCATS).
# An excerpt weighted towards active compounds, which were near 10% of everything screened.
# HP1b binding inh: blocks HP1-beta chromodomain binding to methylated histone tails. P83916. AlphaScreen HP1-beta / biotin-H3K9me3 peptide binding. Potency, µM (doses to about 114 µM), for inactives: top-dose activity change, negative = inhibition, actives largely listed as inhibitors. 390,000 compounds, 0.56% hits. AID 540317; also: potency is read from the fitted curve at half-maximal effect; nearly all actives have a fitted effect of over 70% in size
# Target sequence (P83916 whole entry, looked up): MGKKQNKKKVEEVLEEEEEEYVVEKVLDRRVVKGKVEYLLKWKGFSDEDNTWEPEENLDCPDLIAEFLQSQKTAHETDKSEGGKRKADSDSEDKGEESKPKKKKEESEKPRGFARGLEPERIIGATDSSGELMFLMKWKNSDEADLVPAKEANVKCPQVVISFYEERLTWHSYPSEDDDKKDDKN
#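 HP1-beta protein (50 nM final) preincubated 30 min at room temperature with biotinylated H3(1-18)K9me3 peptide (50 nM) in PBS pH 7.4, 0.01% Tween-20, then compound added for 30 min. AlphaScreen streptavidin donor/nickel chelate acceptor beads (10 ug/mL final), 30 min dark, luminescence read.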
# BAZ2B block: BAZ2B (human) inhibition; Potency, µM (highest dose often 114 µM), inactives show at the highest dose activity change, negative = inhibition, most hits filed as inhibitors; Q9UIF8; AlphaScreen BAZ2B-H3K14Ac peptide displacement; 360,000 compounds, 4.4% hits; AID 504333; also: potency is read from the fitted curve at half-maximal effect; % is scaled to controls: 0 for no effect and ±100 for the full control effect; nearly all actives have a fitted effect of over 60% in size
#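 BAZ2B 50 nM plus b-H3(5-23)K14Ac 50 nM, PBS pH 7.4/0.01% Tween-20, 30 min RT; compound added (max 110 uM), 30 min RT; streptavidin donor/Ni-chelate acceptor beads 10 ug/mL final, 20 min dark; AlphaScreen read.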
# JMJD2A Tudor inh: blocks the human JMJD2A Tudor domain; Potency, µM (top dose mostly 114 µM), inactives show at the top dose activity change, negative = inhibition, most hits filed as inhibitors; 390,000 compounds, 4.4% hits; AlphaScreen JMJD2A-Tudor / H3K4me3 peptide binding; O75164; also: potency is read from the fitted curve at half-maximal effect; % is scaled to controls: 0 for no effect and ±100 for the full control effect; nearly all actives have a fitted effect of over 50% in size
# Six1-Eya2 blk: blocks human Six1 binding to Eya2. AID 651725. AlphaScreen GST-Six1/His-Eya2 binding, biochemical; stronger effect = lower value. Q15475+O00167. activity change, % (test concentration not listed). 360,000 compounds, 0.56% hits; in the data active = activity change below about -65%; inconclusive = mostly about -30% to -63%; also: % is scaled to controls: 0 for no effect and ±100 for the full control effect
#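 GST-Six1 + His-Eya2 (5X stock: 250/500 nM); Tris pH 8.0, 300 mM NaCl, 0.05% BSA, 0.02% Tween 20; GSH donor/Ni acceptor beads; 1 h 37 °C dark; AlphaScreen readout.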
# CtBP-E1A inh: blocks the CtBP interaction with E1A. AlphaScreen GST-E1A/His-CtBP binding, 1536-well; stronger effect = lower value. activity change, % (no concentration beside the values). 340,000 compounds, 0.49% hits. AID 651724; in the data active = activity change below about -65%; inconclusive = mostly about -30% to -63%; also: % is scaled to controls: 0 for no effect and ±100 for the full control effect
#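 In 5 uL wells, 23 nL compound meets equimolar GST-E1A and His-CtBP (5X stock 125 nM each) for 2 h, 37 °C. Beads (5X, 50 ug/mL) then 1 h, 37 °C, dark.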
# G9a inh: blocks human histone lysine methyltransferase G9a. 350,000 compounds, 8.8% hits. Potency, µM (top dose mostly 102 µM), inactives show top-dose activity, negative = inhibition, actives largely listed as inhibitors. AID 504332. Q96KQ7. G9a H3K9 monomethylation, AlphaScreen, 2 h; also: potency is read from the fitted curve at half-maximal effect; % is scaled to controls: 0 for no effect and ±100 for the full control effect; nearly all actives have a fitted effect of over 75% in size
# Target sequence (Q96KQ7 913-1193 limits assumed): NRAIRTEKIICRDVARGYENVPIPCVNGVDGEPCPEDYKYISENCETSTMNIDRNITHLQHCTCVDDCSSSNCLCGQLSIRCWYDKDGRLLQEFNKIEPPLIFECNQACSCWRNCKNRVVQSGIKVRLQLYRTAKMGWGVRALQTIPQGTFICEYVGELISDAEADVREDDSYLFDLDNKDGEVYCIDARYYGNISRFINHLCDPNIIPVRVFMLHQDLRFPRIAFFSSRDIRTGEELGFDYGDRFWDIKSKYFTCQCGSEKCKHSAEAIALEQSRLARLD
#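 Step 1: enzyme (final 20 nM) with compound, 15 min RT. Step 2: substrate peptide 500 nM and SAM 20 uM, 2 h RT. Step 3: anti-H3K9me1 antibody and AlphaScreen beads, 10 min, then plate read.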
# * = called active by the depositor; u = inconclusive; x = no result shown; [ ] = remark or other dose. Unless noted, calls follow the shape of the dose curve; as a rule, active = well fitted inhibition curve with a large enough effect; inconclusive = small, poorly fitted or top-dose-only effect; inactive = no such curve, though single readings can be large or run the other way.
SMILES,HP1b binding inh,BAZ2B block,JMJD2A Tudor inh,Six1-Eya2 blk,CtBP-E1A inh,G9a inh
N#CC1=C(N)Oc2cc(N)ccc2C1c1cccc(F)c1 (centres undefined),12%,-10%,-20%,-1,-12,x
COc1cc(-c2nnc(SCC(=O)NCc3ccccc3Cl)o2)cc(OC)c1OC,22%,0%,-16%,x,x,1%[59 µM]
COCCCn1[nH]c2c3c(ccc2c1=O)C(=O)c1ccccc1C3=O,-18%,u,-32%,-28,-23,7.1µM*
CCC1(CC)N([O-])C(C)=C(c2ccccc2)[N+]1=O,19%,3%,-10%,6,5,10%
CC(=O)N1N=C(c2ccc(Cl)cc2)CC1c1ccc([N+](=O)[O-])cc1 (centres undefined),6%,-7%,-26%,0,-14,x
Cc1ccc(NS(=O)(=O)c2cccc(Cl)c2)cc1C,x,x,9%,x,x,x
O=C(O)CN(CCO)CCN(CC(=O)O)CC(=O)O,x,11%,x,x,x,17%
Cc1cc(C)cc(NC(=O)c2ncn(-c3ccccc3)n2)c1,21%,-13%,-7%,x,x,-9%[59 µM]
COc1cc(O)c(C(CC(=O)N2CCN(c3ccccc3)CC2)c2cc(OC)c(OC)c(OC)c2)c(OC)c1 (centres undefined),-6%,-36%,-36%,7,24,-11%[59 µM]
C/C(=N\N=C(N)N)c1ccc(Cl)c(Cl)c1,-11%,-12%,-18%,6,18,50µM*
Cc1[nH]c(=O)[nH]c(=S)c1C(=O)Nc1ccc(Cl)c(Cl)c1,-42%,x,8.9µM*,-4,-3,x
O=C(c1cc2cc([N+](=O)[O-])ccc2oc1=O)n1cccn1,18%,-14%,-21%,-9,-1,45µM*
COCCNC(=S)NCc1ccc2[nH]c3c(c2c1)CCCC3,-18%,x,56µM*,-17,-16,45µM*
Cc1nnsc1C(=O)Oc1ccc(C#N)cc1,17%,u,89µM*,x,x,16µM*
CCCn1c(C(C)Nc2nc(-c3ccc(C)cc3)cs2)nc2ccccc21 (centres undefined),-3%,u,u,0,-12,89µM*
Cc1ccc(NC(=O)N2CCCC2)cc1Cl,46%,-16%,3%,0,-9,7%
COc1cc(OC)c2c(-c3ccccc3)cc(=O)oc2c1C(CC(=O)N1CCCC1)c1ccc(N(C)C)cc1 (centres undefined),u,x,22µM*,x,x,x
O=C(CCCCCBr)N1CCC(CC2CC(c3cccc(Br)c3)=NO2)(C(=O)NCC2CCCCC2)CC1 (centres undefined),13%,-25%[57.1 µM],u,-6,-1,50µM*
O=C1CCc2cc(S(=O)(=O)NCc3ccccc3)ccc2N1,x,x,-11%,x,x,x
COc1ccc2c(c1)C(c1cccs1)=NNC(c1ccncc1)=N2,-8%,u,u,-16,-1,x
O=C(NCc1ccccc1Cl)c1ccc(CSCc2ccccc2Cl)o1,21%,7%,-1%,x,x,12%[59 µM]
O=C(O)CCCCCn1c(SCC(=O)c2ccc(O)c(O)c2)nc2ccsc2c1=O,-2%,u,u,u,u,79µM*
CCN(CC(=O)Nc1ccccc1OC)CC(=O)Nc1ccccc1C(F)(F)F,25%,x,-3%,-9,-6,4%
Cc1cc(NS(=O)(=O)c2ccc(NC(=O)COc3cc(C)c(Br)cc3C(C)C)cc2)no1,30%,-23%,-24%,x,x,u
NC(=O)c1sc2nc3c(cc2c1N)CCCCCC3,24%,-14%,-18%,-4,-4,50µM*
SMILES,HP1b binding inh,BAZ2B block,JMJD2A Tudor inh,Six1-Eya2 blk,CtBP-E1A inh,G9a inh
O=C(O)c1cccc(-n2cccc2/C=C2/NC(=O)N(Cc3ccccc3F)C2=O)c1,-26%,50µM*,-17%[11.4 µM],-20,6,45µM*
CN(C(=O)c1cccc(N2C(=O)C3CC=CCC3C2=O)c1)C1CCCCC1 (centres undefined),13%,-10%,-19%,0,-1,50µM*
CC(C)c1nc2sc3c(c2c(=O)o1)CCCC3,35%,3%,17%,7,1,12%[59 µM]
COc1cccc(-c2nc(SCC(=O)Nc3ccc4c(c3)OCCO4)c(-c3ccc(C)cc3)[nH]2)c1,2%,u,u,x,x,u
Cn1c(=O)c(N)c2c3c(c(Br)ccc31)C(=O)c1ccccc1-2,12%[57 µM],-33%,-34%,u,x,4.5µM*
CCCCn1nnnc1SCC(=O)Nc1ccc(F)cc1,56%,5%,-1%,5,-2,1%
CCOC(=O)C(CC)Sc1ncnc2sc3c(c12)CCCC3 (centres undefined),130%,180%,114%,x,x,168%[59 µM]
CN(C)c1cc[n+](/C(C(=S)Nc2ccc(SC(F)F)cc2)=C(/[O-])c2ccccc2)cc1,8%,x,u,0,4,u
CN1CCN(CC#CC(C)(O)C2CC3C=CC2C3)CC1 (centres undefined),22%,u,50µM*,2,1,22µM*
Cn1cccc1Cc1nnc(SCC(N)=O)n1CCc1ccccc1,36%,-26%,-20%,-4,2,45µM*
COc1ccc(/C=C2\C(=O)ON=C2c2cccc([N+](=O)[O-])c2)cc1,x,u,x,x,x,18µM*
Cc1ccc2nc(-c3ccc(NC(=O)CN4C(=O)c5ccccc5C4=O)cc3)sc2c1,35%,11%,-9%,2,1,-18%[59 µM]
CC(SCc1cn2cc(Cl)ccc2n1)C(=O)O (centres undefined),0%,-24%,50µM*,5,2,u
CN1CCN(c2nc(-c3cccnc3)nc3ccccc23)CC1,8%,x,-3%,-5,0,-13%[59 µM]
O=C(c1cc(COc2ccc(F)cc2Cl)on1)N1CCCCCCC1,79%,46%,20µM*,6,19,62%
CCOC(=O)Cn1c(=O)cc(-c2ccccc2)c2c(C)nn(C)c21,2%,78%,46%,x,x,28%[59 µM]
COC(=O)N1CCCc2cc(S(=O)(=O)NCc3ccccc3)ccc21,19%,-5%,-17%,x,x,2%[59 µM]
COc1ccc(CNc2ccc(S(N)(=O)=O)cc2)cc1,7%,-3%,-5%,13,20,25%
Cc1cccc(OCCSc2nc3ccccc3n2CC(=O)N2CCOCC2)c1C,-13%,u,-26%,x,x,10µM*
CC(C)Cn1c(-c2csc(C(C)C)c2)n[nH]c1=S,-10%,-34%,u,8,0,5µM*
Cc1cccc(NC(=O)C2CCCN2S(=O)(=O)c2ccc3nc(-c4ccccc4)[nH]c3c2)c1 (centres undefined),12%,u,-23%,x,x,-9%[59 µM]
CCOC(=O)COc1ccccc1/C=C\[N+](=O)[O-],25%,-30%,-15%,6,3,3.5µM*
Nc1ccc2oc(-c3ccccc3Cl)cc(=O)c2c1O,3%,u,u,-29,-28,71µM*
